PLK1 PBD block – qHTS for Inhibitors of PLK1-PDB (polo-like kinase 1 - polo-box domain): Primary Screen; Potency, µM, most hits filed as inhibitors; Plk1 PBD binding of FITC phosphopeptide, fluorescence polarization; Serine/threonine-protein kinase PLK1 (Homo sapiens), P53350; hit rate 2.8% among 360,000; also: series mostly up to about 57 µM; nearly all actives have a fitted effect of over 65% in size
Target sequence (P53350 whole entry, looked up, the tested form may be a part): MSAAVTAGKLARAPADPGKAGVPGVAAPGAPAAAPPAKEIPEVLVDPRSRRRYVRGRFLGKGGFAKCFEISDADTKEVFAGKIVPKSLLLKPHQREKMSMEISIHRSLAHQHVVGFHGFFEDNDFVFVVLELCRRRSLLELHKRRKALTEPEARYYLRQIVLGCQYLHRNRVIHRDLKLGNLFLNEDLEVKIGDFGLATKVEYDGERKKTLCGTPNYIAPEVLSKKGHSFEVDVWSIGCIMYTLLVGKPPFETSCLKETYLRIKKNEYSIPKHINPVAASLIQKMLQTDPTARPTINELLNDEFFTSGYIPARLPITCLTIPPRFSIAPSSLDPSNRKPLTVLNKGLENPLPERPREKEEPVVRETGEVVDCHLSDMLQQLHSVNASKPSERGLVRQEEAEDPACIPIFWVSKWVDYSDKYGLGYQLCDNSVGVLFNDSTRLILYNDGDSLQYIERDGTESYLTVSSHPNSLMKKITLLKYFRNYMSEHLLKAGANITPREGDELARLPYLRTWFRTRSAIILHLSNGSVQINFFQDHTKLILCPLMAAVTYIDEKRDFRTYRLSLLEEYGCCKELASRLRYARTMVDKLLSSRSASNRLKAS
Tau FP inhib – qHTS for Inhibitors of Tau Fibril Formation, Fluorescence Polarization. Microtubule-associated protein tau (Homo sapiens), P10636. K18 P301L tau heparin fibrillization, Alexa594 FP, 6 h. Potency, µM (series often up to 57.7 µM), usual class: inhibitors. hit rate 0.39% among 280,000; also: nearly all actives have a fitted effect of over 55% in size
Target sequence (P10636 561-689 P618L limits assumed): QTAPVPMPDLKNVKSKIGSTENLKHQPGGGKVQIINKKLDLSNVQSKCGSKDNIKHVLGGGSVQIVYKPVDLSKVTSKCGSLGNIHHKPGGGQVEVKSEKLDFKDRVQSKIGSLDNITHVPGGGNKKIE
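Human K18 P301L fragment (15 uM unlabeled plus 0.24 uM Alexa 594-labeled) in 100 mM sodium acetate pH 7 with compound, aggregation induced by 20 uM heparin for 6 hr at 37 C. ThT (30 uM) added for 1 hr, then Alexa 594 FP read.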
Sfp inh – qHTS Assay for Inhibitors of Bacillus subtilis Sfp phosphopantetheinyl transferase (PPTase); hit rate 3.5% among 310,000; Biochemical Sfp PPTase activity, qHTS; AID 1490, 2009; Potency, µM, most hits filed as inhibitors;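 also: the enzyme is Sfp with the accession as filed and its product quenches rhodamine fluorescence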
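Reaction rates are the 30-min fluorescence difference (ex 525, em 598 nm) in wells containing 15 nM Sfp, 5 uM rhodamine-CoA and 12.5 uM BHQ-2-YbbR at pH 7.6 with 10 mM MgCl2.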
Tau ThT inhib – qHTS for Inhibitors of Tau Fibril Formation, Thioflavin T Binding. Microtubule-associated protein tau (Homo sapiens), P10636. recombinant tau K18 P301L, heparin-induced fibrillization, ThT fluorescence. Potency, µM (highest dose often 57.4 µM), actives largely listed as inhibitors. hit rate 2.1% among 270,000; also: nearly all actives have a fitted effect of over 55% in size
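K18 P301L tau (15 uM + 0.24 uM Alexa 594-tagged), heparin 20 uM, NaOAc pH 7, 6 h 37 C; ThT 30 uM, 1 h RT, ex 450/em 510 nm.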
Tau fluor counter – Counterscreen qHTS for Inhibitors of Tau Fibril Formation, Fluorescence Polarization | tau K18 P301L (four-repeat tau fragment) Alexa594 fluorescence, heparin fibrillization | Potency, µM (doses to about 57.7 µM) | hit rate 0.93% among 280,000 | AID 1463, 2008; also: nearly all actives have a fitted effect of over 55% in size
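Human K18 P301L tau (15 uM unlabeled plus 0.24 uM Alexa 594-labeled, final) in 100 mM sodium acetate pH 7 was mixed with compound and 20 uM heparin and incubated 6 hr at 37 C.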
VDR inh – Inhibitors of the vitamin D receptor (VDR): qHTS. Vitamin D3 receptor (Homo sapiens), P11473. VDR-SRC2-3 peptide fluorescence polarization, 2 h. Potency, µM, actives largely listed as inhibitors. hit rate 0.93% among 400,000. AID 504847, 2011
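FP read-out; VDR + SRC2-3 coactivator peptide; 23 nl compound by pintool; 2 h RT incubation; reagents held at 4 deg C, protected from light.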
Numbers stand for hits; - = inactive; ? = inconclusive; . = not tested or not shown; [ ] = another dose, or the depositor's remark. An excerpt weighted towards active compounds, which were near 6% of everything screened. Calls follow the shape of the dose curve; as a rule, active = well fitted curve in the direction sought with a large enough effect; inconclusive = small, poorly fitted or top-dose-only effect, or another doubt; inactive = no such curve, though single readings can be large; an effect the other way counts as inactive or inconclusive.

SMILES	PLK1 PBD block	Tau FP inhib	Sfp inh	Tau ThT inhib	Tau fluor counter	VDR inh
CNc1nc(-c2ccc3c(c2)CCN3C(=O)c2ccccc2F)c(C)s1	-	?	22µM	?	-	?
Cc1cccc(S(=O)(=O)Nc2ccc(-n3c(C)nc4ccccc4c3=O)cc2)c1	-	.	.	.	.	-
CC1CCN(c2ccc3nnc(CCC(=O)Nc4cccc(F)c4)n3n2)CC1	27µM	.	-	.	.	-
O=C(c1ccc(Cl)cc1Cl)N1CCc2ccccc21	-	.	-	.	.	-
CC1=C(C(=O)Nc2ccc(C)cc2C)C(CC(C)C)n2nc(SCc3ccccc3C)nc2N1 (stereo not drawn)	.	-	.	-	-	-
COc1ccccc1NS(=O)(=O)c1ccc(C(N)=O)cc1	24µM	-	-	-	-	-
CC(=O)Nc1ccc(N2C(=O)c3cccc4c(O)ccc(c34)C2=O)cc1	4.7µM	.	-	.	.	-
COc1ccc(/C=C/C(=O)Nc2ccc3nc4c(c(Nc5ccc(OC)c(OC)c5)c3c2)CCCC4)cc1	.	-	.	25µM	16µM[quencher]	-
CCOc1cc(-c2nn3cnnc3s2)cc(OCC)c1OCC	3.8µM	-	-	-	-	?
Cc1sc2ccccc2[n+]1CCC(C)S(=O)(=O)[O-] (stereo not drawn)	?	-	45µM	?	-	?
Cc1nc2sc(C(c3ccco3)N3CC(C)OC(C)C3)c(O)n2n1 (stereo not drawn)	-	-	25µM	-	-	-
Cc1cccc(NC(=O)c2sc3nc4c(cc3c2N)CN(C(C)C)CC4)c1	.	-	.	12.6µM	17.8µM[quencher]	-
O=C(CCNc1cccc(F)c1)c1cccc([N+](=O)[O-])c1	?	-	-	?	?	89µM
CCOC(=O)C1=C(C)NC(SCC(N)=O)=C(C#N)C1c1cccs1 (stereo not drawn)	-	-	-	-	-	?
C/C(=C\C(=O)c1c(O)cc(C)oc1=O)N(C)C	30µM	-	-	-	-	-
CC(C)OP(=O)(OC(C)C)C1(NS(=O)(=O)c2ccc(Cl)cc2)C=C(Cl)C(=O)C(Cl)=C1	-	.	89µM	.	.	-
CC(C)c1cccc(-c2csc(C(O)c3cccc(Cl)c3)n2)c1 (stereo not drawn)	-	.	.	.	.	.
Cc1cnc(CNc2ncnc3ccc(-c4cccc(C#N)c4)cc23)cn1	.	-	-	-	-	-
CC(=O)CSc1ncnc2sc3c(c12)CCC(C)C3 (stereo not drawn)	24µM	-	-	-	-	-
Cc1nnc(SCC(=O)c2ccc(Cl)cc2)n(N)c1=O	-	?	?	?	-	20µM
O=C(NC1CCN(Cc2ccc(Cl)cc2)CC1)c1cn(-c2ccccc2)nc1-c1cccnc1	-	.	.	.	.	-
CCCOc1cc(N)ccc1C(=O)OCCN(CC)CC	-	.	-	.	.	-
N#CC1=C(N)SC(N)=C(C#N)C1c1cccc(Oc2ccccc2)c1	-	-	28µM	?	?	?
NS(=O)(=O)c1ccc(Nc2nc(-c3ccc(F)cc3)cs2)cc1	-	-	-	?	15.8µM[quencher]	-
Cc1cccc(-n2c(=S)[nH]c3sc4c(c3c2=O)CCc2ccccc2-4)c1	3µM	-	-	?	-	?
SMILES	PLK1 PBD block	Tau FP inhib	Sfp inh	Tau ThT inhib	Tau fluor counter	VDR inh
COc1ccccc1Cc1c(-c2ccco2)nc2ccc(Br)cn12	13µM	.	.	.	.	.
Cc1ccccc1CNS(=O)(=O)c1c(C)[nH]c(C)c1C(=O)N1CCCCC1	27µM	.	-	.	.	-
CCOc1cccc(CC(=O)N2CCc3c([nH]c4ccc(OC)cc34)C2c2ccc(F)cc2)c1OCC (stereo not drawn)	.	-	.	-	-	-
CC(=O)OC[C@@H]1O[C@H](CCO/N=C(\C)CCN2CCCc3nc(C)c(C)cc32)C=C[C@@H]1OC(C)=O	.	-[11.6 µM]	-	-[11.5 µM]	-[11.6 µM]	.
CCNC(=O)COC(=O)c1cc(-c2ccco2)nc2ccccc12	?	?	16µM	?	?	?
Cc1ccc[n+](C(C(=S)NCc2ccco2)=C([O-])c2ccccc2Cl)c1	-	.	.	.	.	-
CN1C(=O)/C(=C2/C=Cc3ccccc3N2CCCS(=O)(=O)O)SC1=S	-	-	-	25µM	-	-
CCCC(=O)Nc1ccc2nc(SCc3ccc(C)cc3)sc2c1	.	-	.	-	-	-
Cc1cc(C)c(Cn2c3ccccc3c3cnn(CC(=O)NCC(C)c4ccccc4)c(=O)c32)c(C)c1 (stereo not drawn)	.	-	.	-	-	-
CC1(C)CC(NS(=O)(=O)OCC(Cl)(Cl)Cl)c2cc(C#N)ccc2O1 (stereo not drawn)	24µM	.	-	.	.	?
CC1CCN(C(=O)CSc2nc3ccccc3nc2Cc2ccccc2)CC1	.	-	.	-	-	-
Cn1cccc1C(=O)NC(=O)COC(=O)c1cc(S(=O)(=O)N2CCCCC2)ccc1Cl	21.2µM	-	-	-	?	-
CC(=O)c1cccc([N+](=O)[O-])c1	-	.	.	.	.	-
O=c1[nH]n2c(=O)c3c([nH]c2c1N=Nc1cccc(C(F)(F)F)c1)CCCC3	?	-	-	2.8µM	-	-
O=C(N/N=C/c1ccc(N2CCOCC2)s1)c1ccccc1Cl	24µM	-	-	?	-	?
CC(C)Oc1ccc(OCCn2c(S(=O)(=O)O)nc3c(N)ncnc32)cc1	-	.	-	.	.	-
O=C(c1ccccc1)c1c[nH]c2ccccc12	-	.	-	.	.	-
O=c1cc(-c2ccccc2)oc2ccc(Cl)cc12	-	.	.	.	.	-
COc1cc(OC)c([N+](=O)[O-])cc1/C=N/NC(=O)c1ccncc1	?	?	35.5µM	25.1µM	?	-
CCOc1ccc(OC(=O)c2cn(-c3ccc(C)cc3)c(=O)c3ccccc23)cc1	.	-	.	-	-	-
CNC(=S)/N=C(\Nc1ccc(C)cc1)c1ccccc1	-	-	7.1µM	.	-	-
O=C(Nc1ccc2nc(-c3ccco3)[nH]c2c1)c1ccco1	-	-	45µM	?	-	-
CCn1c(O)c(C=Nc2ccccc2)n(-c2ccccc2)c1=S	?	-	79µM	-	-	-
C1CN(c2nc(N3CCOCC3)nc(N3CCOCC3)n2)CCO1	-	-	-	-	-	-
COc1cccc(OC)c1C(=O)NCC12CC3CC(C1)CC(CNC(=O)c1c(OC)cccc1OC)(C3)C2	-	.	-	.	.	-
SMILES	PLK1 PBD block	Tau FP inhib	Sfp inh	Tau ThT inhib	Tau fluor counter	VDR inh
O=C(NN=C1c2ccccc2-c2ccccc21)c1ccccc1Br	-	-	?	-	-	-
CCCOc1ccc(CNC(=O)Cn2ncn3c(cc4sc(CC)cc43)c2=O)cc1	.	-	.	?	-	-
O=S1(=O)CC(O)C(N=Nc2c(O)n(Cc3ccccc3)c3ccccc23)C1 (stereo not drawn)	13µM	-	-	-	-	?
CCC1CN(C(=O)N2CCC(C(=O)NCCC3=CCCCC3)CC2)c2ccccc2O1 (stereo not drawn)	.	-	.	-	?	-
Cc1cc(NCc2ccccc2)nc2ccccc12	-	-	-	-	-	-
C=CCOC(=O)C1=C(C)NC2(O)c3ccccc3C(=O)C12O (stereo not drawn)	-	?	-	12.6µM	-	?

Assay outcomes (PubChem BioAssay)
